These results are taken from publication PMC7862700, “An all-to-all approach to the identification of sequence-specific readers for epigenetic DNA modifications on cytosine”.

What all share (experiment): DAPPL (digital affinity profiling via proximity ligation, sequencing); 10 mM Tris-HCl pH 7.5, 50 mM NaCl, 1 mM DTT, 4% glycerol, room temperature, 30 min; GST-TFs on glutathione beads, 16-mer random dsDNA library, 0.1% formaldehyde crosslink after washing; high values mean tight binding
For test [1], the target named is T1, FLI1 (Homo sapiens, UniProt Q01543 1-452).
T1 sequence: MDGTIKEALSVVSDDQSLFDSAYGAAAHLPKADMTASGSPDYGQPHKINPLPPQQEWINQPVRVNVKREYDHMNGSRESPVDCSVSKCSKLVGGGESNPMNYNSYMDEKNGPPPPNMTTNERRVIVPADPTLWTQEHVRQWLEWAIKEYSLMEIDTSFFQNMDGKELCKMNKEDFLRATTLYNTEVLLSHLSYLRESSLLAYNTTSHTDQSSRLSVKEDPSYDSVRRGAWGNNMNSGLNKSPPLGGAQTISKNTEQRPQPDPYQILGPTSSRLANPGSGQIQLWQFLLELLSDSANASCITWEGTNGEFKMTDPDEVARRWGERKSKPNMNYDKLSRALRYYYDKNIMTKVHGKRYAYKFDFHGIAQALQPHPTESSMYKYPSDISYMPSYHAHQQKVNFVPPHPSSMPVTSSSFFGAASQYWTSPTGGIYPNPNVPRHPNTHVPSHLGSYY
The settings on record: protein: recombinant; tags: N-terminal GST; dsDNA, one strand shown. Put shortly: (§1)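 Beads coated with glutathione captured GST-fused human transcription factors that had been expressed in yeast, and the factors were then given DNA barcodes and pooled with a tag-only sample. The pools were incubated with 200 nmole of a random double-stranded 16-mer DNA library in Tris/NaCl/DTT/glycerol buffer for 30 min at room temperature, washed, crosslinked with 0.1% formaldehyde and proximity-ligated with BsaI/T4 ligase at 37 °C for 1 h. PCR amplification and Illumina NextSeq500 sequencing came last. Binding signal is each hexamer's read frequency for a factor divided by its frequency for the tag-only sample.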

Test [2] addresses T2, GABPA (Homo sapiens, UniProt Q06546 1-454).
T2 sequence: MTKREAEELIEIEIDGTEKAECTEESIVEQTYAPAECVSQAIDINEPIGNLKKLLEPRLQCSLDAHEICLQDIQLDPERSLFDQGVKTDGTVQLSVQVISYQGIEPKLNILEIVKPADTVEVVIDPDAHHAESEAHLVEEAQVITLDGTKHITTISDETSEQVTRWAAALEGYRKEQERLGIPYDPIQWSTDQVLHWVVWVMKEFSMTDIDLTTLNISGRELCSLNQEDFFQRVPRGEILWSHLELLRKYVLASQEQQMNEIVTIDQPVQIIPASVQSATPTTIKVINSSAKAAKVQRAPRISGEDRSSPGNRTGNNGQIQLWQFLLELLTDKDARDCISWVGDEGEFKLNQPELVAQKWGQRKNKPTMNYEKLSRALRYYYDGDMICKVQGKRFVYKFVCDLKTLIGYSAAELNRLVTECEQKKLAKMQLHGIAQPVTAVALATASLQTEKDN
The conditions noted are these: protein: recombinant; tags: N-terminal GST; dsDNA, one strand shown. Put shortly: as §1

For test [3], the target named is T3, ERG (Homo sapiens, UniProt P11308 1-479).
T3 sequence: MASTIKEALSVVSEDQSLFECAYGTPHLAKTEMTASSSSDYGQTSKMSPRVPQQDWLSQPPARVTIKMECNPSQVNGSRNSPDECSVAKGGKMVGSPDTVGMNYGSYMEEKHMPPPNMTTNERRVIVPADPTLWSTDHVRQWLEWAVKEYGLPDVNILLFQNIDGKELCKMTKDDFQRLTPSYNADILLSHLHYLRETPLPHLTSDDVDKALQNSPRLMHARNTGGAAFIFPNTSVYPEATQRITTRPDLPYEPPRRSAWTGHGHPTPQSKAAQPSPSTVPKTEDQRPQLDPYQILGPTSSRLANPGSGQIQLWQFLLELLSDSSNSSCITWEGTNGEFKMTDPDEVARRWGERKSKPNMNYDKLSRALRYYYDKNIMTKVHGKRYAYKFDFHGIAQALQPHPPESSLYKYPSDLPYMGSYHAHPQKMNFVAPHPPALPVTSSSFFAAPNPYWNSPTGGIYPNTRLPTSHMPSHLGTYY
The conditions noted are these: protein: recombinant; tags: N-terminal GST; dsDNA, one strand shown. Put shortly: as §1

Test [4] has as its target ELF1 (Homo sapiens, UniProt P32519 1-619). The settings on record: protein: recombinant; tags: N-terminal GST; dsDNA, one strand shown. Put shortly: as §1
The target in test [5] is T4, EHF (Homo sapiens, UniProt Q9NZC4 1-300).
T4 sequence: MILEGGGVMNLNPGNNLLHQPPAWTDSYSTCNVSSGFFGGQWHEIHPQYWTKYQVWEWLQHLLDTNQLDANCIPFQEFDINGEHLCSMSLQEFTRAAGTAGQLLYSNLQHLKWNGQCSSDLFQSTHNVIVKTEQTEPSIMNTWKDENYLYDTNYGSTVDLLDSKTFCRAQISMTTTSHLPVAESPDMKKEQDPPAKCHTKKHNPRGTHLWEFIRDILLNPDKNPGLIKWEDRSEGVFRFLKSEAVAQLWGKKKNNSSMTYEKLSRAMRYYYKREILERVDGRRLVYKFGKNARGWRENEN
The conditions noted are these: protein: recombinant; tags: N-terminal GST; dsDNA, one strand shown. Put shortly: as §1

In test [6] the target is SPI1 (Homo sapiens, UniProt P17947 1-270). The settings on record: protein: recombinant; tags: N-terminal GST; dsDNA, one strand shown. Put shortly:
as §1

For test [7], the target named is SPIB (Homo sapiens, UniProt Q01892 1-262). The conditions noted are these: protein: recombinant; tags: N-terminal GST; dsDNA, one strand shown. Put shortly: as §1
Test [8] has as its target T5, ELK3 (Homo sapiens, UniProt P41970 1-407).
T5 sequence: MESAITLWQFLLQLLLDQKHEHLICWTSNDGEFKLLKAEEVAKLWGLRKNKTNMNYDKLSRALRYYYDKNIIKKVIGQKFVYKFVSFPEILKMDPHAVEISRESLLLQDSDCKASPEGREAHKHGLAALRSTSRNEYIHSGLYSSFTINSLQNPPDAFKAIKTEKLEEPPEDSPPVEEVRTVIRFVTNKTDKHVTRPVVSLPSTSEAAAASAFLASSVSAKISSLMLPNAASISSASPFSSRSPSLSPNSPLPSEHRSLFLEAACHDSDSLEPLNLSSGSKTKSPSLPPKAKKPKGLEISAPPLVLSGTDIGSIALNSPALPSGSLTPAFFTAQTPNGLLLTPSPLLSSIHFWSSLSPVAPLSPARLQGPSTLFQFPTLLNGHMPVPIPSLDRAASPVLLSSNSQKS
The settings on record: protein: recombinant; tags: N-terminal GST; dsDNA, one strand shown. The gist of the method: as §1

Test [9] concerns the target T6, FEV (Homo sapiens, UniProt Q99581 1-238).
T6 sequence: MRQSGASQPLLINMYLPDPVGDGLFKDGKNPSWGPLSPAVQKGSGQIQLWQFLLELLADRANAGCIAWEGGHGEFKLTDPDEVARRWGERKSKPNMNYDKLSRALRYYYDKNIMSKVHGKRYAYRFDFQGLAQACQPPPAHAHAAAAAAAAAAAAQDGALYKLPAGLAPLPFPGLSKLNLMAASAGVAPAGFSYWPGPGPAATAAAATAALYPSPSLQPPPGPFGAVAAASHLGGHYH
The conditions noted are these: protein: recombinant; tags: N-terminal GST; dsDNA, one strand shown. Put shortly:
as §1

For test [10], the target named is ETV5 (Homo sapiens, UniProt P41161 1-510). The conditions noted are these: protein: recombinant; tags: N-terminal GST; dsDNA, one strand shown. The gist of the method:
as §1

In test [11] the target is HSF1 (Homo sapiens, UniProt Q00613 1-529). The settings on record: protein: recombinant; tags: N-terminal GST; chain copies: 3; dsDNA, one strand shown. The gist of the method: as §1
The target in test [12] is T7, SPIC (Homo sapiens, UniProt Q8N5J4 1-248).
T7 sequence: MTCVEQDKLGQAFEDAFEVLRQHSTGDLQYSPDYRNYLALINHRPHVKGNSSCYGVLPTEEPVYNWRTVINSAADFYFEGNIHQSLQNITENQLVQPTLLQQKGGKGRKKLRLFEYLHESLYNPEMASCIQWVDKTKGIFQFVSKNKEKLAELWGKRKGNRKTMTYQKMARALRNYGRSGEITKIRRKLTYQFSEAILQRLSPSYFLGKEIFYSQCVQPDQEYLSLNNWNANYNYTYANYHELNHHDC
The settings on record: protein: recombinant; tags: N-terminal GST; dsDNA, one strand shown. Put shortly:
as §1

The target in test [13] is ELF4 (Homo sapiens, UniProt Q99607 1-663). The settings on record: protein: recombinant; tags: N-terminal GST; dsDNA, one strand shown. The gist of the method:
as §1

Test [14] addresses T8, ELK4 (Homo sapiens, UniProt P28324-2 1-405).
T8 sequence: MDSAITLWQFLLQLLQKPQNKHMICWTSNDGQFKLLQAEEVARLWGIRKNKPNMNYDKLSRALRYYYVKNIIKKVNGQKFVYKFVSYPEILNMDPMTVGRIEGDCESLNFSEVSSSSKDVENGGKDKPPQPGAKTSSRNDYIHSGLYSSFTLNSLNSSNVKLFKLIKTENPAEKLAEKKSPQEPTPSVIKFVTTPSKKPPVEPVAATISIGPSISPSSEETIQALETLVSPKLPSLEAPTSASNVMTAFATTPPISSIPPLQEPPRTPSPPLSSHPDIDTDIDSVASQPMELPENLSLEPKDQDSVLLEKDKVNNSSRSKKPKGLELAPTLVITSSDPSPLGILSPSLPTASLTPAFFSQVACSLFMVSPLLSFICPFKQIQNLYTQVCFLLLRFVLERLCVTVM
The conditions noted are these: protein: recombinant; tags: N-terminal GST; dsDNA, one strand shown. The gist of the method:
as §1

The target of test [15] is T9, ETV2 (Homo sapiens, UniProt O00321 1-342).
T9 sequence: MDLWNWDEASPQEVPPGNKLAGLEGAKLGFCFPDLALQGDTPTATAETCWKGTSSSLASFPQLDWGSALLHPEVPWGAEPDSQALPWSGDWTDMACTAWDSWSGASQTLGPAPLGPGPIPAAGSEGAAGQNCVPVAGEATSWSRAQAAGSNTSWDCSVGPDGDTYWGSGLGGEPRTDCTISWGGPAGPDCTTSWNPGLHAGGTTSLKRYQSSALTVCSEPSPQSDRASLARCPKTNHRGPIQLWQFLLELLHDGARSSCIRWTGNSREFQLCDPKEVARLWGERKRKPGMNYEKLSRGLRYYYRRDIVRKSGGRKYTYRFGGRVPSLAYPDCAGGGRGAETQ
The conditions noted are these: protein: recombinant; tags: N-terminal GST; dsDNA, one strand shown. Put shortly: as §1

The target of test [16] is T10, ELF3 (Homo sapiens, UniProt P78545 1-371).
T10 sequence: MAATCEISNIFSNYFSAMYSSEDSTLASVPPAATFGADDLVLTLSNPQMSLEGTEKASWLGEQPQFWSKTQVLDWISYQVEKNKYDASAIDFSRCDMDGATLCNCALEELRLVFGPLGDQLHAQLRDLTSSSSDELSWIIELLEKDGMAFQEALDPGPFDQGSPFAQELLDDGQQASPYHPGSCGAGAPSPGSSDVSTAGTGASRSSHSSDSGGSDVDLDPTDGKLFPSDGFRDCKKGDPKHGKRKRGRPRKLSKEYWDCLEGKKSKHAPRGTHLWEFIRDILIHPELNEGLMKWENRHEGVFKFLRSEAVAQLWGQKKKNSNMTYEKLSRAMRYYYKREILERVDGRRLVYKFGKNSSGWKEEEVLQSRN
The conditions noted are these: protein: recombinant; tags: N-terminal GST; dsDNA, one strand shown. Put shortly:
as §1

Test [17] addresses ETV1 (Homo sapiens, UniProt P50549 1-477). The conditions noted are these: protein: recombinant; tags: N-terminal GST; dsDNA, one strand shown. The gist of the method: as §1

Sequence of ELF4 (Q99607 whole entry): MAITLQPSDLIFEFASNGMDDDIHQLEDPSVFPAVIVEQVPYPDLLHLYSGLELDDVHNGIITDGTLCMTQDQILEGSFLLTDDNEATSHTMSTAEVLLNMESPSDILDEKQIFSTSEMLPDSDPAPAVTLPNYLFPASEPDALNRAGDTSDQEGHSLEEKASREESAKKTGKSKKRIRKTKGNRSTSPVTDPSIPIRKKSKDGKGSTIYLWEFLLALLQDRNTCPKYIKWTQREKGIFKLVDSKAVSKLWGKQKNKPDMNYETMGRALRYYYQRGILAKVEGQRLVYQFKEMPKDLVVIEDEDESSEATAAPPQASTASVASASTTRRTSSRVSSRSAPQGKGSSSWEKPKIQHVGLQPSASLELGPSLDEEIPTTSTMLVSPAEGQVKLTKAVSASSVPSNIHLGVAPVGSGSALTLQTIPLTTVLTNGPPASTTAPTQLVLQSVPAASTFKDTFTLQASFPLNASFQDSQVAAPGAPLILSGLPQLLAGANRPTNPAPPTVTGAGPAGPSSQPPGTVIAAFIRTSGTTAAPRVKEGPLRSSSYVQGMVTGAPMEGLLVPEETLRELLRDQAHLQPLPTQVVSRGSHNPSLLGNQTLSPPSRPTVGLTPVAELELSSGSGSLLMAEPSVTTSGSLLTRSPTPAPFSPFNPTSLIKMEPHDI
Sequence of ETV1 (P50549 whole entry): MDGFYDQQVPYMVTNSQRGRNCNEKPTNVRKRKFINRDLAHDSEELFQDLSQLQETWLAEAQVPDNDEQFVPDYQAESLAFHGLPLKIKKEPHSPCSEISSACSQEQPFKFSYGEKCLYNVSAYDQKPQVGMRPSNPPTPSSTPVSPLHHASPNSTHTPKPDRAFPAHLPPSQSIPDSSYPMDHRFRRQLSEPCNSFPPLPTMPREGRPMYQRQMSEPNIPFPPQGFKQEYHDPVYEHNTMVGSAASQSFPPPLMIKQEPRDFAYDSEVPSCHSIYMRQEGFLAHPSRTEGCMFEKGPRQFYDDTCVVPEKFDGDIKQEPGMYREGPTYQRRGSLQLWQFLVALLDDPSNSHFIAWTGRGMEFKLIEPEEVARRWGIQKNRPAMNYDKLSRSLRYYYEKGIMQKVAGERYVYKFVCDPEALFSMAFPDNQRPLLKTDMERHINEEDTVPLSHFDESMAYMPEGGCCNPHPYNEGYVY
Sequence of HSF1 (Q00613 whole entry): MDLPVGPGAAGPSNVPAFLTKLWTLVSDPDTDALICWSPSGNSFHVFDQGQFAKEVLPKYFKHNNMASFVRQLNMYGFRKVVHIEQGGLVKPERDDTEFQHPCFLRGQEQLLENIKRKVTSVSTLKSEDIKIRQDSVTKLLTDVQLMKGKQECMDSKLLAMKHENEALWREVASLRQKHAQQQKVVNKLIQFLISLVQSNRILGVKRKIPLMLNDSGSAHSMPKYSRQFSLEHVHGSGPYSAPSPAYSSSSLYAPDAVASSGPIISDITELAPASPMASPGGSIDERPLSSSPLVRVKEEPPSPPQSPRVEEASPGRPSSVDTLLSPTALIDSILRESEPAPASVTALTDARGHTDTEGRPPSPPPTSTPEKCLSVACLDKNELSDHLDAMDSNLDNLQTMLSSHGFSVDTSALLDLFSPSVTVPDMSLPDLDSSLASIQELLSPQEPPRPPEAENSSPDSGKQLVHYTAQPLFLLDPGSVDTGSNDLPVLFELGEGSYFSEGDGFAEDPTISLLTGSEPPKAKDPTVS
Sequence of ETV5 (P41161 whole entry): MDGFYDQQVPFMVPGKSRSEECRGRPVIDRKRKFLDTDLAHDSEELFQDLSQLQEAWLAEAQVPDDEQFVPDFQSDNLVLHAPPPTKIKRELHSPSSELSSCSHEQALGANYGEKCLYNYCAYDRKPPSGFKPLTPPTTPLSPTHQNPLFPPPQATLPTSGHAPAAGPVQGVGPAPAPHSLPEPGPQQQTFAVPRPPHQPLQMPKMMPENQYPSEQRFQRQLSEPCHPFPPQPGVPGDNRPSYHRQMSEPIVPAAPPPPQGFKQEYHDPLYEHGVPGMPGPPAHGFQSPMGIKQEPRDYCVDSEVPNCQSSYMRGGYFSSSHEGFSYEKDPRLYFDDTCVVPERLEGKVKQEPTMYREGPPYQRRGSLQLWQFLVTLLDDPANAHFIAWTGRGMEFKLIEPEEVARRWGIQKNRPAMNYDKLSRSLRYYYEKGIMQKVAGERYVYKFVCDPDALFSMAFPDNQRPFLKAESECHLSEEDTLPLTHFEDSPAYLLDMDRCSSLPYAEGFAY
Sequence of SPIB (Q01892 whole entry): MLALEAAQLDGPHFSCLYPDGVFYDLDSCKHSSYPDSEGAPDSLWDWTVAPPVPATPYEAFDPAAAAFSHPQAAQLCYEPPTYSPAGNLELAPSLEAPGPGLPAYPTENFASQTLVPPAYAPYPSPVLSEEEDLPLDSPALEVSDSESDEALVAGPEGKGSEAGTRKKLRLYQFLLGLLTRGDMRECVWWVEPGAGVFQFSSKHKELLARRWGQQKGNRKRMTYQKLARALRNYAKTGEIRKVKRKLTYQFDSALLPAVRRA
Sequence of ELF1 (P32519 whole entry): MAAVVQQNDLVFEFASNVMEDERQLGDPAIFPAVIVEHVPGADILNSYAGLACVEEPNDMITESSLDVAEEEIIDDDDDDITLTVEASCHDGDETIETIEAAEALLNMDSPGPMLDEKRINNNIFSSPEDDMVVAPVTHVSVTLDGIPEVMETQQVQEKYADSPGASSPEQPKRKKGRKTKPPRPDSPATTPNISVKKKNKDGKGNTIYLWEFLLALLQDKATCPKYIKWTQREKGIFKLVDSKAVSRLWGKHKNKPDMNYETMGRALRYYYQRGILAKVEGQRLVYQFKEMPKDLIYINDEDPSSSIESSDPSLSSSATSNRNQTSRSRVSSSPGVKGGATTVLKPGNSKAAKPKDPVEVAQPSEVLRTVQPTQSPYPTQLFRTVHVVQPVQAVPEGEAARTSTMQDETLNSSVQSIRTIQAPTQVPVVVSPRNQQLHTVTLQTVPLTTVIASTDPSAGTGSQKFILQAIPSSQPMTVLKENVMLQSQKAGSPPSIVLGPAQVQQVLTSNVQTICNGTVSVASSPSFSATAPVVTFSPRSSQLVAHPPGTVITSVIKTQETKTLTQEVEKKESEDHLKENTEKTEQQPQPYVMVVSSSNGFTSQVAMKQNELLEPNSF

Regarding GTTCCA, the binding signal in test [1] is 1.12 fold enrichment (6-mer frequency, TF over GST control); in [2], 1.03 fold enrichment (6-mer frequency, TF over GST control); in [3], 1.01 fold enrichment (6-mer frequency, TF over GST control); in test [4] it was 1.11 fold enrichment (6-mer frequency, TF over GST control); in [5], 1 fold enrichment (6-mer frequency, TF over GST control); in test [6] it was 1.03 fold enrichment (6-mer frequency, TF over GST control). Further, the binding signal was 1.1 fold enrichment (6-mer frequency, TF over GST control) in test [7]; 1.08 fold enrichment (6-mer frequency, TF over GST control) in test [8]; 1.01 fold enrichment (6-mer frequency, TF over GST control) in test [9]; 1.05 fold enrichment (6-mer frequency, TF over GST control) in [10]; 1.79 fold enrichment (6-mer frequency, TF over GST control) in [11]; 1.21 fold enrichment (6-mer frequency, TF over GST control) in test [12]. Besides, the binding signal in [13] was 1.13 fold enrichment (6-mer frequency, TF over GST control); in [14], 1.14 fold enrichment (6-mer frequency, TF over GST control); in [15] it was 1.06 fold enrichment (6-mer frequency, TF over GST control); in test [16] it was 1.12 fold enrichment (6-mer frequency, TF over GST control); in test [17], 1.06 fold enrichment (6-mer frequency, TF over GST control).
